Test [1] is described as follows: Nuclear factor erythroid 2-related factor 2/antioxidant responsive element (Nrf2/ARE) small molecule agonists: qHTS cell viability counter screen in human keratinocytes (AID 1919968; active means well fitted cell-killing curve with a large enough effect in the repeat runs; further: nearly all actives have a fitted effect of over 55% in size; further: potency means the concentration at half of the fitted maximal effect). The gist of the method:
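After a 5 h attachment period, ARE-reporter keratinocytes were dosed with compounds in DMSO and then cultured 23 h at 37 C. Cell viability came from CellTiter-Fluor signal read after a further 1 h.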
(In qHTS, concentration-response curves come from the screen itself.)

Test [2] can be described thus: Nuclear factor erythroid 2-related factor 2/antioxidant responsive element (Nrf2/ARE) small molecule agonists: luciferase reporter gene qHTS assay in human keratinocytes (AID 1919969). Further: nearly all actives have a fitted effect of over 35% in size. For orientation: Reporter assays use an easily measured gene product as a stand-in for the process of interest.
Test [3] has as its target Gonadotropin-releasing hormone receptor (Homo sapiens) (UniProt P30968). The test can be described thus: Human gonadotropin-releasing hormone receptor (GnRHR) small molecule agonists, calcium flux assay in GnRHR-HEK293 cells (AID 1920063). Further: nearly all actives have a fitted effect of over 35% in size. Further: potency means the concentration at half of the fitted maximal effect. The gist of the method: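 We seeded human GnRHR-expressing HEK293 cells for 18 hours, loaded them with calcium dye for an hour at 37 C, added test compounds, and recorded fluorescence intensity kinetically for three minutes.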
A general note: Calcium flux is commonly read through the fluorescence of an indicator in the cells.

The nature of test [4]: G protein-coupled receptor (GPCR) small molecule agonists, calcium flux assay: HEK293 wild type cell line counter screen (AID 1920065). The gist of the method:
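Calcium-sensitive dye, loaded 1 h at 37 C into cells cultured 18 h, reports compound-evoked calcium release as fluorescence (Ex/Em 480/540), measured over 3 min. Agonist mode; 15-point titrations, triplicate.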

A short description of test [5]: p53 small molecule agonists, cell-based qHTS assay with human liver microsomes (AID 1963577).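 Further: p53 response element beta-lactamase reporter cells with liver microsomes plus NADPH.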 The gist of the method:
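16 h, 37 C exposure of p53RE-bla cells to compounds with human liver microsomes and NADPH (0.5 mg/mL final each); detection via LiveBLAzer mixture, 2 h dark at room temperature.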

Test [6] is described as follows: p53 small molecule agonists, cell-based qHTS assay with rat liver microsomes (AID 1963578). The method, boiled down:
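With rat liver microsomes and NADPH present (0.5 mg/mL final each), p53RE-bla cells are treated with compound for 16 h at 37 C. LiveBLAzer detection mixture is then applied for 2 h at room temperature in the dark.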

The nature of test [7]: p53 small molecule agonists, cell-based qHTS assay with human liver microsomes: qHTS cell viability counter screen (AID 1963579). Further: nearly all actives have a fitted effect of over 45% in size. Further: potency means the concentration at half of the fitted maximal effect. The gist of the method:
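In this multiplexed counter screen, the reporter plates were subsequently treated with CellTiter-Glo so that cell viability, reflected by luminescence, could be recorded for p53RE-bla cells dosed 16 h with compounds under microsomal activation (HLM and NADPH).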

Test [8] is described as follows: p53 small molecule agonists, cell-based qHTS assay with rat liver microsomes: qHTS cell viability counter screen (AID 1963580). Further: nearly all actives have a fitted effect of over 45% in size. The method, boiled down:
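HCT-116 p53RE-bla, 4,000 cells/well, 5 h pre-incubation; cpd + rat liver microsomes 0.5 mg/mL + NADPH 0.5 mg/mL (final); 16 h, 37 C; CellTiter-Glo, 30 min RT; luminescence.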

A short description of test [9]: p53 small molecule agonists, cell-based qHTS assay: qHTS cell viability counter screen (AID 1963581). Further: nearly all actives have a fitted effect of over 45% in size. The method, boiled down:
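Following 5 h attachment, HCT-116 p53RE-bla cells took up compound for 16 h at 37 C; the reporter was read with B/G FRET substrate (2 h RT), and viability then via CellTiter-Glo ATP luminescence.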

Test [10] deals with 5-hydroxytryptamine receptor 2A (Homo sapiens) (UniProt P28223). The test can be described thus: 5-hydroxytryptamine receptor 2A (HTR2A) small molecule antagonists, cell-based qHTS assay (AID 1963586). Further: nearly all actives have a fitted effect of over 45% in size. Further: potency means the concentration at half of the fitted maximal effect. The method, boiled down:
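Antagonist-mode intracellular calcium assay: DOI (4 nM) added after 5 min compound pre-incubation at room temperature to dye-loaded HTR2A-CHO cells. Fluorescence followed for 3 min, sampled every second.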

For test [11] the target is unchanged. The test can be described thus: 5-hydroxytryptamine receptor 2A (HTR2A) small molecule agonists, cell-based qHTS assay (AID 1963587). Further: nearly all actives have a fitted effect of over 30% in size. Further: potency means the concentration at half of the fitted maximal effect. The gist of the method: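 Kinetic calcium-flux fluorescence (2 min, 1 sec intervals) after compound addition in agonist mode. HTR2A-CHO cells were cultured 18 h, then dye-loaded 1 h at 37 C.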
For test [12], the target named is Muscarinic acetylcholine receptor M1 (Homo sapiens) (UniProt P11229). The test can be described thus: Cholinergic receptor muscarinic 1 (CHRM1) small molecule antagonists, cell-based qHTS assay (AID 1963588). Further: nearly all actives have a fitted effect of over 40% in size. Further: potency means the concentration at half of the fitted maximal effect. The method, boiled down: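 CHRM1-CHO calcium-flux assay, antagonist mode. Cells were seeded 18 h, dye-loaded 1 h at 37 C and given compound for 5 min at RT, then acetylcholine was added at 50nM. FDSS fluorescence was read 3 min; 15 concentrations, three runs.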
Sequence of Muscarinic acetylcholine receptor M1 (Homo sapiens) (P11229 whole entry, looked up): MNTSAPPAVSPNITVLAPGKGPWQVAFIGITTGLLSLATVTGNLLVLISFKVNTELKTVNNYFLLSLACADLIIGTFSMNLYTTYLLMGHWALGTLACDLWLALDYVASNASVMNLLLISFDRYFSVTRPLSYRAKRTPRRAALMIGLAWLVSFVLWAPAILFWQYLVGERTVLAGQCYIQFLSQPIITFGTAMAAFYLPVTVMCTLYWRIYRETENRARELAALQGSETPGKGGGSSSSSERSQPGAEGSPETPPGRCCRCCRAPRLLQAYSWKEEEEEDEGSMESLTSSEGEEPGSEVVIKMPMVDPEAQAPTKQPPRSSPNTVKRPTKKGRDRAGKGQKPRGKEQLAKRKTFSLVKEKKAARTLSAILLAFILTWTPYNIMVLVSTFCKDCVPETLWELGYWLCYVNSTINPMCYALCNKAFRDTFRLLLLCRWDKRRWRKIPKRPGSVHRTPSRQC

The target is the same in test [13]. The test can be described thus: Cholinergic receptor muscarinic 1 (CHRM1) small molecule agonists, cell-based qHTS assay (AID 1963589). Further: nearly all actives have a fitted effect of over 35% in size. The gist of the method:
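Measures agonist-induced intracellular calcium rise. Stable human CHRM1 CHO line, 1 h dye load at 37 C, compounds from DMSO, kinetic fluorescence read.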

Test [14] is described as follows: cAMP Responsive Elements (CRE) small molecule agonists, cell-based qHTS assay (AID 1963590). The method, boiled down: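 A CRE-responsive beta-lactamase reporter in HEK 293T cells was used. Treatment ran 3 h at 37 C; detection used LiveBLAzer B/G FRET substrate for 2 h at room temperature.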
Test [15] is described as follows: cAMP Responsive Elements (CRE) small molecule antagonists, cell-based qHTS assay (AID 1963591; active means well fitted inhibition curve with a large enough effect in the signal ratio in the repeat runs, not every such curve was filed as active; the % refers to the signal ratio). The method, boiled down: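 HEK293T cells carrying a CRE-driven beta-lactamase reporter receive compound and NKH477 (0.25 uM final) for 3 h. Fluorescence from LiveBLAzer B/G FRET substrate is read after 2 h at room temperature.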
Test [16] addresses Beta-2 adrenergic receptor (Homo sapiens) (UniProt P07550). The test can be described thus: Adrenergic beta2 receptor (ADRB2) small molecule antagonists, cell-based qHTS assay (AID 1963592). Further: series mostly up to about 92 µM; nearly all actives have a fitted effect of over 50% in size. The method, boiled down:
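Cells (CHO, stable ADRB2 overexpression) incubated 18-20hr at 37C; compounds added from DMSO; agonist mix (1nM isoproterenol, 100uM IBMX, 25uM Ro-20-1724) added; 0.5hr RT; d2-cAMP and anti-cAMP-cryptate added; 1hr RT; 665/615 nm read.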

Test [17] shares this target. Briefly: Adrenergic beta2 receptor (ADRB2) small molecule agonists, cell-based qHTS assay (AID 1963593).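 Further: CHO cells stably overexpressing human ADRB2.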 The method, boiled down: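 CHO cells stably over-expressing ADRB2 were plated overnight at 37C, then dosed with compounds plus a stimulation mix containing 100uM IBMX and 25uM Ro-20-1724 for 0.5hr at room temperature. cAMP was measured by HTRF competition, 1hr.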

The target of test [18] is D(2) dopamine receptor (Homo sapiens) (UniProt P14416). Briefly: Dopamine D2 receptor (DRD2) small molecule agonists, cell-based qHTS assay (AID 1963594). Further: nearly all actives have a fitted effect of over 35% in size. The gist of the method: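 cAMP accumulation in DRD2-HEK293 cells measured by HTRF after 1 h detection; compounds added 10 min before NKH477 (200nM […]) forskolin-analogue stimulation, 30 min at room temperature, with Ro20-1724 present at 0.1 mM final.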
Sequence of D(2) dopamine receptor (Homo sapiens) (P14416 whole entry, looked up): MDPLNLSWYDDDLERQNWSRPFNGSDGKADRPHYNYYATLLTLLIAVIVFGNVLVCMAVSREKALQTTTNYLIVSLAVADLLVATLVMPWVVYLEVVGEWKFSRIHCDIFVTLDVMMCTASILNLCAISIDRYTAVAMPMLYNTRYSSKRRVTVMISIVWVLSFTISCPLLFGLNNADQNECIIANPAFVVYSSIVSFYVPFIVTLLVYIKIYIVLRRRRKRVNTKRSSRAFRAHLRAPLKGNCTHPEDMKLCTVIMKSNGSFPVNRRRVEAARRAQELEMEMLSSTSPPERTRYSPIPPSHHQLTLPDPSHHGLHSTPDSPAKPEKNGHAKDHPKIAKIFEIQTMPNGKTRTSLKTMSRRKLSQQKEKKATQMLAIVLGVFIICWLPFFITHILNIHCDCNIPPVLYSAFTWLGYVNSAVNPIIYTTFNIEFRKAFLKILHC

The target is the same in test [19]. The test can be described thus: Dopamine D2 receptor (DRD2) small molecule antagonists, cell-based qHTS assay (AID 1963595; active means well fitted inhibition curve with a large enough effect in the signal ratio in the repeat runs, with a control signal flat; the % refers to the signal ratio). The method, boiled down:
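In this cell-based antagonist screen, compounds act for 10 min at room temperature before a 30 min challenge with 12 nM quinpirole and 200 nM NKH477. cAMP is quantified by HTRF competition in DRD2-HEK293 cells containing 0.1 mM Ro20-1724.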

A short description of test [20]: p53 small molecule agonists, cell-based qHTS assay (AID 1963582; active means well fitted activation curve with a large enough effect in the signal ratio in the repeat runs, not every such curve was filed as active; the % refers to the signal ratio). The method, boiled down: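 In this cell-based concentration-response screen, a p53 response element drives beta-lactamase; cells received DMSO-borne compounds after 5 h culture and were incubated a further 16 h before FRET substrate development.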

The values below come from PubChem BioAssay (Tox21).

“And” between values parts separate entries of the source, which are not always exact repeats. Equal entries are not always repeated. Inconclusive results are not listed. More than one record can exist for a structure, and the calls need not agree. The source made the active and inactive calls. Unless noted, the call rests on the fitted dose curve.

Sequence of 5-hydroxytryptamine receptor 2A (Homo sapiens) (P28223 whole entry, looked up): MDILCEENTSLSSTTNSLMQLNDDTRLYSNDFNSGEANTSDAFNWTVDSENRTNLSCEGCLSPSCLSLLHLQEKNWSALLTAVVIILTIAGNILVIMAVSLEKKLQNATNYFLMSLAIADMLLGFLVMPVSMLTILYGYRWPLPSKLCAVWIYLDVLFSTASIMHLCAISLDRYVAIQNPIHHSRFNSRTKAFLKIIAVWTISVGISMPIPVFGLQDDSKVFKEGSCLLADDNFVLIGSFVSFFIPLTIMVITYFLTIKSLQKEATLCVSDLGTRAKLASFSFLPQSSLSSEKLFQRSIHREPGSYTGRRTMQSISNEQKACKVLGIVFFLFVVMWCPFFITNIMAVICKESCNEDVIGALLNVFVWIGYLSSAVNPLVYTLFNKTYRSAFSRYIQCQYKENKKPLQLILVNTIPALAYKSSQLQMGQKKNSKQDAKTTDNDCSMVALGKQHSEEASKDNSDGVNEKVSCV
Sequence of Gonadotropin-releasing hormone receptor (Homo sapiens) (P30968 whole entry, looked up): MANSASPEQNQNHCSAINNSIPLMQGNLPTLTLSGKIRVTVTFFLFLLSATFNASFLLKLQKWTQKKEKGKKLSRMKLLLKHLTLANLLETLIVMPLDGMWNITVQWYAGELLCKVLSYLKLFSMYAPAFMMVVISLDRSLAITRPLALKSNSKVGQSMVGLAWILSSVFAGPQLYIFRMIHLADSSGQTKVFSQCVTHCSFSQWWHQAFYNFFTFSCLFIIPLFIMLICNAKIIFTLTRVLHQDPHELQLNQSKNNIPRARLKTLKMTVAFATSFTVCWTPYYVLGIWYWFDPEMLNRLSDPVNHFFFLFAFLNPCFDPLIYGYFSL
Sequence of Beta-2 adrenergic receptor (Homo sapiens) (P07550 whole entry, looked up): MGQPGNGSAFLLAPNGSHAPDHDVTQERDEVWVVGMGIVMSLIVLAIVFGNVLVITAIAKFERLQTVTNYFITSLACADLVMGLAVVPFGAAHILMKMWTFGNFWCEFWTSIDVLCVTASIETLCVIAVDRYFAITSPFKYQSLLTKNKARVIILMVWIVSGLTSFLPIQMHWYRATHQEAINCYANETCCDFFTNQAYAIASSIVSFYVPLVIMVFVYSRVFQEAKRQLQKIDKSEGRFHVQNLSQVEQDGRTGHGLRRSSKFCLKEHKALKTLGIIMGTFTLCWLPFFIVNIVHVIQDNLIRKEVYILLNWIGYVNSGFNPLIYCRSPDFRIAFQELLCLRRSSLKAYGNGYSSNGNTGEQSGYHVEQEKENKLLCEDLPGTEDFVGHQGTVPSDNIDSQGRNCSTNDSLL

Turning to `CC(C)CC(O)Cc1ccccc1` (configuration not stated), the Potency entry in test [1], in [2], in [3], in test [4], in test [5] and in test [6] was “inactive” in each case. Also, the Potency entry in test [7], in test [8], in test [9], in [10], in test [11] and in test [12] was “inactive” throughout. The Potency result in [13], in [14], in test [15], in [16], in test [17] and in test [18] was “inactive” throughout. Also, in test [19], the Potency result was “inactive”.
As for `O=S(=O)(O)c1ccc(N=Nc2c(O)ccc3cc(S(=O)(=O)O)ccc23)cc1`, in test [1], the Potency is 30.8 µM (active). For the same compound, the Potency entry in test [2], in test [3], in test [4], in [7], in [8] and in test [10] was “inactive” each time. In addition, the Potency result in [11], in test [12], in test [13], in test [14] and in test [15] was “inactive” each time.
Regarding `CCCCCCCOC(=O)c1ccccc1C(=O)OCCCCCCC`, the Potency result in test [1], in [2], in [3], in test [4], in test [6] and in [7] was “inactive” each time. The Potency entry in test [8], in test [20], in test [10], in test [11], in [12] and in test [13] was “inactive” throughout. In addition, the Potency entry in test [14], in test [15], in [16], in test [17], in [18] and in test [19] was “inactive” throughout.
As for `CCCc1c2oc(C(=O)O)cc(=O)c2cc2c(=O)cc(C(=O)O)n(CC)c12`, the Potency entry in test [1], in test [2], in test [3], in [4], in test [5] and in [6] was “inactive” throughout. For the same compound, the Potency entry in [7], in test [8], in test [9], in test [20], in [11] and in [12] was “inactive” each time. The Potency result in test [13], in test [14], in [15], in [16], in test [17] and in test [18] was “inactive” throughout. In addition, in test [19], the Potency entry is “inactive”.
With `CCCCCCCCCCCCCCCC[N+](C)(C)CC`, the Potency is 54.6 µM (active) in test [1]; 13.8 µM (active) in [3]; 45.9 µM (active) and inactive in test [7]; 13.3 µM (active) and 11.6 µM (active) in test [10]; 43.8 µM (active) in test [11]; 422 nM (active) and 65 nM (active) in test [12]. Besides, the Potency entry in [2], in [4], in test [5], in test [6], in test [9] and in [13] was “inactive” each time. Also, the Potency result in test [16], in test [18] and in [19] was “inactive” in each case.
As to `CC(C)COC(=O)c1ccccc1O`, the Potency entry in test [1], in test [2], in test [4], in test [5], in [6] and in test [7] was “inactive” each time. Also, the Potency entry in test [8], in [9], in test [20], in test [10], in test [11] and in test [12] was “inactive” in each case. In addition, the Potency result in test [13], in [14], in test [15], in test [16], in [17] and in test [19] was “inactive” each time.
Turning to `O=c1[nH]cnc2c1ncn2[C@@H]1O[C@H](CO)[C@@H](O)[C@H]1O`, the Potency result in test [1], in [2], in [3], in [5], in [6] and in [7] was “inactive” throughout. For the same compound, the Potency result in test [8], in test [9], in [20], in test [11], in test [12] and in test [13] was “inactive” in each case. Moreover, the Potency result in test [15], in test [16], in test [17], in test [18] and in test [19] was “inactive” in each case.
For the compound `CC(C)c1ccccc1O`, the Potency result in test [1], in test [2], in test [4], in test [5], in [6] and in [7] was “inactive” throughout. Besides, the Potency entry in test [8], in [9], in [20], in test [10], in [11] and in [12] was “inactive” each time. Moreover, the Potency entry in test [13], in test [14], in [15], in test [16], in test [17] and in test [18] was “inactive” throughout. Moreover, the Potency result in [19] is “inactive”.
